# Experimental data from PubChem BioAssay (EPA / NIEHS).
# Results filed as inconclusive are left out. The source holds several records for some structures; these can differ, active in one and inactive in another. The source made the active and inactive calls. How the source made its calls, unless noted: active means hit-call score of the fitted dose curve at least 0.9, where 1 is the maximum; inconclusive means response in the unintended direction; inactive means score below 0.9.
# How the values were obtained:
# [1] = CCTE_Shafer_MEA_acute_AB: CCTE's Alamar Blue Assay for Cytotoxicity in the Neural Acute Assay, Shafer Lab (AID 2284069);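 further: active compounds lower the viability signal compared with DMSO wells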
# Method: CCTE_Shafer_MEA_acute assay is conducted using Axion Biosystems 48 well microelectrode array (MEA) plates and Maestro recording system. Each well of the MEA plate contains a grid of 16 microelectrodes embedded in the culture surface. Electrically active cells, such as neurons, can be cultured over the electrodes, and electrical activity in these cells can be recorded extracellularly. The spontaneous firing of neurons is captured from each electrode on a microsecond timescale providing both temporally and spatially precise data. […] The CCTE_Shafer_MEA_acute assay uses primary cultures of rat cortical neurons. As these cultures mature over time, neural networks develop functional activity and form cohesive networks in which electrical activity can be highly coordinated. Baseline 40-minute recordings are made on days post-plating 13 or 15, followed by a secondary 40-minute recording after chemical exposure.CCTE_Shafer_MEA_acute_AB is a component of the CCTE_Shafer_MEA_acute assay. It measures the resazurin reduction using fluorescence.Data from the assay component CCTE_Shafer_MEA_acute_AB was analyzed into 1 assay endpoint. This assay endpoint, CCTE_Shafer_MEA_acute_AB, was analyzed in the positive analysis fitting direction relative to DMSO as the negative control and baseline of activity. Using a type of viability reporter, loss-of-signal activity can be used to understand cell viability.
# Metabolic activity was determined using the CellTiter Blue (CTB) assay (Promega Cat. #8081), following the manufacturer's instructions with the following modifications. Following the removal of the 50 uL sample for the LDH assay, 450 uL of media was removed from each well and replaced with 200 uL of fresh media containing a 1:6 dilution of CTB reagent for the determination of metabolic activity. Fluorescence was measured in a Fluorostar Optima fluorimeter using an excitation wavelength of 544 nm and an emission wavelength of 590 nm.
# [2] = CCTE_Shafer_MEA_acute_LDH: CCTE's Lactate Dehydrogenase Assay for Cytotoxicity in the Neural Acute Assay, Shafer Lab (AID 2284086);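 further: active means LDH release rises above DMSO vehicle level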
# How it was run: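 LDH released during 40 min compound exposure of primary rat cortical cultures, quantified by absorbance at 490 nm in collected medium. Fitting direction positive versus DMSO vehicle.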
# [3] = CCTE_Shafer_MEA_dev_per_network_spike_spike_percent: CCTE's Neural Network Formation Assay for Percent of Spikes in a Network Spike, Shafer Lab (AID 2284054; active means hit-call score of the fitted dose curve at least 0.9, where 1 is the maximum; inactive means score below 0.9)
# How it was run: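 Read-out: percent of spikes falling in a 0.05 s window at network-spike peak, from spontaneous MEA recordings on days 5, 7, 9 and 12; trapezoidal AUC; loss of signal versus DMSO. Rat cortical cultures, compound present throughout.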
# [4] = CCTE_Shafer_MEA_dev_LDH: CCTE's Lactate Dehydrogenase Assay for Cytotoxicity in the Neural Network Formation Assay, Shafer Lab (AID 2284068);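 further: exposure for twelve days from plating with re-dosing on DIV 5 and 9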
# How it was run: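 Cytotoxicity companion to network-formation recordings: rat cortical neurons received compound over 12 days of development, re-dosed at DIV 5 and 9 feeds. Viability was inferred from LDH enzyme activity relative to DMSO.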
# [5] = CCTE_Shafer_MEA_dev_AB: CCTE's Alamar Blue Assay for Cytotoxicity in the Neural Network Formation Assay, Shafer Lab (AID 2284083);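 further: twelve days of exposure from plating with re-dosing on DIV 5 and 9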
# How it was run: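 Fluorescent resazurin reduction serves as the viability read-out, with DMSO as negative control and baseline. Cells were primary rat cortical neurons grown on MEA plates and dosed from day 0 to day 12, treatment renewed on DIV 5 and 9.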
# [6] = CCTE_Shafer_MEA_dev_mutual_information_norm: CCTE's Neural Network Formation Assay for Mutual Information Normalization, Shafer Lab (AID 2284091; active means hit-call score of the fitted dose curve at least 0.9, where 1 is the maximum; inactive means score below 0.9;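 on AC50: mutual information between electrodes summarised as area under curve across four recording days; potency is for a decrease in mutual information relative to DMSO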)
# How it was run: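 Neurons from rat cortex were seeded at 1.5 x 10^5 cells/well onto PEI-coated MEAs in a laminin drop, then exposed to compound from day 0 for twelve days. Network recordings on four days gave mutual information, summarised by AUC relative to DMSO.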
# [7] = CCTE_Shafer_MEA_dev_correlation_coefficient_mean: CCTE's Neural Network Formation Assay for Mean Correlation Coefficient, Shafer Lab (AID 2284093; active means hit-call score of the fitted dose curve at least 0.9, where 1 is the maximum; inactive means score below 0.9;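 on AC50: well mean pairwise spike train correlation integrated as AUC over recording days 5 to 12; potency fitted for loss of correlation relative to DMSO vehicle wells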)
# Method: CCTE_Shafer_MEA_dev assay is conducted using Axion Biosystems 48 well microelectrode array (MEA) plates and Maestro recording system. Each well of the MEA plate contains a grid of 16 microelectrodes embedded in the culture surface. Electrically active cells, such as neurons, can be cultured over the electrodes, and electrical activity in these cells can be recorded extracellularly. The spontaneous firing of neurons is captured from each electrode on a microsecond timescale providing both temporally and spatially precise data. […] The CCTE_Shafer_MEA_dev assay uses primary cultures of rat cortical neurons. Recordings are made on days post-plating 5, 7, 9 and 12. As these cultures mature over time, neural networks develop functional activity and form cohesive networks in which electrical activity can be highly coordinated. CCTE_Shafer_MEA_dev_correlation_coefficient_mean is 1 of 19 assay components of the CCTE_Shafer_MEA_dev assay. It measures the correlation coefficent of spikes (action potential firings) between every pair of electrodes in a well during a recording in a microelectrode array (MEA) using Axion Biosystems Maestro 768 channel amplifier with the AxIS adaptive spike detector. The pairwise correlations are averaged across active electrodes to report a well-mean value. To collapse across multiple recordings made on days post-plating 5, 7, 9 and 12, the trapezoidal area-under-the-curve of the component is calculated.Data from the assay component CCTE_Shafer_MEA_dev_correlation_coefficient_mean was analyzed into 1 assay endpoint. This assay endpoint, CCTE_Shafer_MEA_dev_correlation_coefficient_mean, was analyzed in the negative analysis fitting direction relative to DMSO as the negative control and baseline of activity. Using a type of functional reporter, gain or loss-of-signal activity can be used to understand electrical activity.
# On the day prior to culture, each well was coated thoroughly with 150 uL of 0.05% polyethyleneimine (PEI, Sigma Cat P3143) in 50 mM HEPES (Sigma Cat H7523) at a pH of 8. The plate was incubated at 37C for one hour. PEI was rinsed out with 500 uL of sterile water three times. Plates were stored at 4C until the day of culture. This culture was plated at a seeding density of 1.5 x 10^5 cells/well on a 48-well MEA plate, prepared as described above. Cells were administered via a 25 uL media/laminin ([…]; Sigma Cat L2020-1MG) drop directly onto the microelectrode array, as adding the cells with the laminin results in better attachment than pre-coating with laminin. After 2 hours, an additional 475 uL of cortical media was added and the cells returned to the incubator. Exposure starts at day 0 of plating and is continued over twelve days of network development until the experiment is terminated. Cells are fed with fresh medium on DIV 5 and 9, following the recordings on those days. The entire volume of media in the well is exchanged and any vehicle or compound treatment is renewed. Complete details are found in OP-NHEERL/ISTD/SBB/TJS/2015-03-r0 (available on request, email shafer.tim@epa.gov). Measurement of the electrical activity is non-invasive, and recordings can be made from the same plate over multiple different days of the culture. In cortical neurons, this allows for the measurement of extracellular action potentials over the period during which networks form in the MEA plate.
# DIO3 (gene 1735) = test: CCTE_GLTED_hDIO3: CCTE's human Deiodinase 3 (DIO3) Inhibition Assay, Great Lakes Toxicology and Ecology Division (GLTED) Lab (AID 2284055);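 on AC50: potency is for inhibition seen as loss of released iodide signal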
# How it was run: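 Inhibition is read as reduced iodide release, measured spectrophotometrically by the Sandell-Kolthoff cerium/arsenic reaction. Adenovirus-expressed human DIO3 enzyme is exposed to chemical for 3 h, n=3 plates. Iodinated chemicals, nitrite, iron or thiocyanate may interfere.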
# [8] = UKN5_HCS_SBAD2_cell_viability: Viability Assessment in the University of Konstanz (UKN) Leist Lab Neurite Outgrowth Assay in human iPSC-derived immature Dorsal Root Ganglia Neurons (UKN5) (AID 2284056; active means hit-call score of the fitted dose curve at least 0.9, where 1 is the maximum; inactive means score below 0.9)
# Method: UKN5_HCS_SBAD2 is a cell-based, multiplexed-readout assay screening for neurite outgrowth and cell viability that uses SBAD2 (peripheral neurons differentiated from iPSC), a human peripheral nervous system cell line, with measurements taken at […] after chemical dosing in a microplate: 96-well plate. UKN5, also referred to as PeriTox, is an assay that uses human iPSC line SBAD2 as a model of peripheral neurons. Following 24 hr chemical exposures in multi-well plates, neurite area is evaluated as a marker of neurite outgrowth using high-content imaging of cells stained with calcein-AM. Cell viability is assessed using stain Hoechst H-33342.UKN5_HCS_SBAD2_cell_viability is an assay component measured from the UKN5_HCS_SBAD2 assay. It is designed to make measurements of enzyme activity, a form of viability reporter, as detected with Fluorescence intensity signals by HCS Fluorescent Imaging.The assay endpoint UKN5_HCS_SBAD2_cell_viability was analyzed with bidirectional fitting relative to DMSO as the negative control and baseline of activity. Using a type of viability reporter, gain or loss-of-signal activity can be used to understand viability effects. To generalize the intended target to other relatable targets, this assay endpoint is annotated to the cell cycle intended target family, where the subfamily is viability. […]
# [9] = UKN5_HCS_SBAD2_neurite_outgrowth: University of Konstanz (UKN) Leist Lab Neurite Outgrowth Assay in human iPSC-derived immature Dorsal Root Ganglia Neurons (UKN5) (AID 2284070; active means hit-call score of the fitted dose curve at least 0.9, where 1 is the maximum; inactive means score below 0.9); details: actives raise or lower the signal
# How it was run: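 Neurite area from calcein-AM high-content images after 24 h exposure (staining included), with H-33342 for viability, fitted both directions against DMSO. Cells: thawed immature SBAD2 peripheral neurons, 100.000 cells/cm2, with CHIR99021, SU5402, DAPT; dosing 1 h after seeding.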
smiles,measurement,setting,value
O=C(c1ccc(OCCN2CCCCC2)cc1)c1c(-c2ccc(O)cc2)sc2cc(O)ccc12,outcome,[1],inactive
same,outcome,[2],inactive
N[C@@H](CCC(=O)O)C(=O)O,outcome,[3],inactive
same,outcome,[4],inactive
same,outcome,[5],inactive
same,outcome,[2],inactive
same,outcome,[6],inactive
same,outcome,[7],inactive
CCCCOCCOCCO,outcome,[2],inactive
CC(C)(CO)CO,outcome,[1],inactive
same,outcome,[2],inactive
C=C(C)C(=O)OCCC(C)OC(=O)C(=C)C (stereo not drawn),AC50,DIO3 (gene 1735),36.9 µM (active)
CC(C)Cc1ccc(C(C)C(=O)O)cc1 (stereo not drawn),AC50,[3],15 µM (active)
same,outcome,[8],inactive
same,AC50,[4],15 µM (active)
same,outcome,[9],inactive
same,AC50,[5],2.98 µM (active)
same,AC50,[6],3.62 µM (active)
same,outcome,[7],inactive
CCn1cc(C(=O)O)c(=O)c2ccc(C)nc21,outcome,[2],inactive
CC(=O)c1ccc(C)cc1,outcome,[2],inactive
CCCCC/C=C\C=C\C(=O)OCC,AC50,DIO3 (gene 1735),26.6 µM (active)
CCCCN(CCO)CCO,outcome,[1],inactive
CCCO[Si](OCCC)(OCCC)OCCC,outcome,[2],inactive
C[C@]12CC[C@@H]3c4ccc(O)cc4CC[C@H]3[C@@H]1CC[C@@H]2O,outcome,[3],inactive
same,outcome,[4],inactive
same,AC50,[5],6.6 µM (active)
same,outcome,[5],inactive
same,outcome,[6],inactive
same,outcome,[7],inactive
CC(=O)OC/C=C(C)/C=C/C=C(C)/C=C/C1=C(C)CCCC1(C)C,AC50,DIO3 (gene 1735),37.8 µM (active)
CCCCC(CC)COC(=O)COc1ccc(Cl)cc1C (stereo not drawn),outcome,[3],inactive
same,outcome,[6],inactive
same,outcome,[7],inactive
c1ccc2scnc2c1,outcome,[3],inactive
same,outcome,[4],inactive
same,outcome,[6],inactive
same,outcome,[7],inactive
c1ccc(OCCOc2ccccc2)cc1,outcome,[1],inactive
same,outcome,[2],inactive
CCCCCCCCOC(=O)c1ccc(O)cc1,AC50,DIO3 (gene 1735),30.7 µM (active)
CC/C(=C(\c1ccccc1)c1ccc(OCCN(C)C)cc1)c1ccccc1,AC50,[3],3.89 µM (active)
same,AC50,DIO3 (gene 1735),84.2 µM (active)
same,outcome,DIO3 (gene 1735),inactive
same,AC50,[4],2.87 µM (active)
same,outcome,[1],inactive
same,AC50,[5],5 µM (active)
same,AC50,[6],0.196 µM (active)
same,AC50,[7],3.76 µM (active)
N#CCCNCCC#N,outcome,[3],inactive
same,outcome,[4],inactive
same,outcome,[6],inactive
same,outcome,[7],inactive
